# Test results published in paper PMC4336329 (PLoS ONE, 2015).
# Among all 310,000 compounds or so, about 14,000 (4.5%) showed an effect of 50% or more. The effect is printed as a negative number. The list comes from a sample in which strong results are over-represented; it also holds similar structures and randomly drawn compounds.
# Target: human ether-à-go-go-related gene (hERG) potassium channel (human, UniProt Q12809)
# Assay: primary screen, population patch clamp on CHO cells stably expressing hERG; higher = less effect of the substance
# 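Note: peak tail current of the secondary pulse compared with the same well before compound.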
# Sequence of human ether-à-go-go-related gene (hERG) potassium channel (Q12809 whole entry, looked up): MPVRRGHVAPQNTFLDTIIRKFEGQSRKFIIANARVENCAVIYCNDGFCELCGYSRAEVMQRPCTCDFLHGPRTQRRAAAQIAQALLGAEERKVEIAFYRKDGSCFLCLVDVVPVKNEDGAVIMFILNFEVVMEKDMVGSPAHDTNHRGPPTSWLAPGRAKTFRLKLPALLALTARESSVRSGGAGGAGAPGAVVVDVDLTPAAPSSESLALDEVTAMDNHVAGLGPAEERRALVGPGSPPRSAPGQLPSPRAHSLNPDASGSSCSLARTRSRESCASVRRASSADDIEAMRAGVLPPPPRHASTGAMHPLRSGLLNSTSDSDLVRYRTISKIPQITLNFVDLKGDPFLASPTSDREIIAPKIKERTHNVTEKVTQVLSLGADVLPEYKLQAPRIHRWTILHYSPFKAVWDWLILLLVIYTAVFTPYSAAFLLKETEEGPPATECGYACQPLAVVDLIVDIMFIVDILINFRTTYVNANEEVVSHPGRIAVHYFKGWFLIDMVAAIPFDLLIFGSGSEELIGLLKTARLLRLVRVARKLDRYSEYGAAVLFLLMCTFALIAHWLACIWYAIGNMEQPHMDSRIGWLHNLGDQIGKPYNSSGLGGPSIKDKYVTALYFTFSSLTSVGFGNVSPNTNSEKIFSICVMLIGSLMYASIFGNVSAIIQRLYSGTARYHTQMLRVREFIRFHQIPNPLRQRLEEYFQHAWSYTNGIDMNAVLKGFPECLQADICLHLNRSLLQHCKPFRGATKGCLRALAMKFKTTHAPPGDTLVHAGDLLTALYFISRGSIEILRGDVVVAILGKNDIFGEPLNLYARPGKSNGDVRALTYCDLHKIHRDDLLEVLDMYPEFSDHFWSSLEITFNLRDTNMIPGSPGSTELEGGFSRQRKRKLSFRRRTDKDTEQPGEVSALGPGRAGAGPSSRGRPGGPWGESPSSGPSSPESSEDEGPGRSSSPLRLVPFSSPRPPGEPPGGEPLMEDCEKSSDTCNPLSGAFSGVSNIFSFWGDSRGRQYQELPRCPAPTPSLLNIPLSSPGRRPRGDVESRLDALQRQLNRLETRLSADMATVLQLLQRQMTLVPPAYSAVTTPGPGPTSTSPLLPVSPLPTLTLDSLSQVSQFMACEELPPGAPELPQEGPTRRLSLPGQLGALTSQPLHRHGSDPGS
row,SMILES,"hERG current change (%, negative = inhibition) at 10uM [%]"
1,O=S(=O)(c1ccc(OCC(O)CN2CCN(c3ccc(F)cc3)CC2)cc1)N1CCOCC1 (stereo not drawn),-18.2
2,O=C(NNC(=O)C1COc2ccccc2O1)c1ccccc1 (stereo not drawn),-1.85
3,CNC(=O)CN(C)S(=O)(=O)c1ccc(OC)c(Cl)c1,6.65
4,CCc1ccccc1NC(=S)N(CCN(C)C)C(C)c1cccnc1 (stereo not drawn),-7.25
5,O=C(c1ccccc1)c1n[nH]c(-c2ccccc2)cc1=O,30.9
6,CCn1c(SCC(=O)N2CCN(c3ccc(F)cc3)CC2)nc2ccccc2c1=O,-45.2
7,CCC(=O)c1cn(Cc2ccccc2C#N)c2ccccc12,-24.2
8,O=C(CCCC1=NS(=O)(=O)c2ccccc2N1)N1CCN(c2ccccc2)CC1,-1.79
9,O=C1Nc2cc(C(=O)NCCCN3CCCC3)ccc2S/C1=C/c1ccccc1F,-69.5
10,CCOC(=O)C1CCCN(C(=O)Cn2cccc2C(=O)c2ccccc2)C1 (stereo not drawn),-11.5
11,O=C(CN1CCC(n2nnc3cc(F)ccc32)CC1)NCCc1nc2ccccc2[nH]1,-31.6
12,CC(C)CC(=O)N(c1ccc(F)cc1)C1C=CS(=O)(=O)C1 (stereo not drawn),14.4
13,COCCCN1CN(Cc2ccccc2)CNC1=S,5.46
14,CC(C)N1CCN(Cc2cccn2-c2nccs2)CC1CCO (stereo not drawn),10.2
15,Cc1ccc(-c2nc(C3CCCN(S(=O)(=O)c4ccc(C)cc4)C3)no2)cc1 (stereo not drawn),12.2
16,Nc1ccc2sc(N)nc2c1,12.2
17,Cl.O=C1Cc2ccccc2Sc2cc(OCCCN3CCCCC3)ccc21,-69.8
18,Cl.N=c1n(CCN2CCCCC2)c2ccccc2n1CC(O)COc1ccccc1 (stereo not drawn),-68.2
19,COCCCn1c(=O)c2sccc2n2c(CCCC(=O)NCc3cccc(OC)c3)nnc12,-6.59
20,Cc1c(N/C(=N/S(=O)(=O)c2ccc(Cl)cc2)c2ccccc2)c(=O)n(-c2ccccc2)n1C,-20.6
21,CCSc1nnc2n(-c3ccc(OC)cc3)c(=O)c3c4c(sc3n12)CCCC4,-6.75
22,Cn1c(=O)c2c(nc(CN3CCN(Cc4ccccc4)CC3)n2Cc2ccc(F)cc2)n(C)c1=O,-67.2

row,SMILES,"hERG current change (%, negative = inhibition) at 10uM [%]"
1,Br.CCn1c2c(c(=N)c3c1CCC3)CCCC2,-2.41
2,COc1ccccc1N1CCN(C2CCN(C(=O)c3ccc(F)cc3)CC2)CC1,-61
3,C#CCOCCOCCOCCNc1nc(N2CCN(C(=O)[C@H]([C@@H](C)CC)n3cc([C@@H](N)CO)nn3)CC2)nc(N2CCN(C(=O)[C@H](Cc3ccc(O)cc3)n3cc([C@@H](N)C(C)CC)nn3)CC2)n1.Cl (stereo partly drawn),0.411
4,O=S(=O)(Nc1ccc(-n2cnnn2)cc1)c1ccc(Cl)cc1,-18.2
5,O=C(C1=C[C@@H](C2CC2)C[C@@H](OCc2ccc(CO)cc2)O1)N1CCN(Cc2ccccc2)CC1,-58.7
6,Cc1cc2nc(-c3ccc(=O)[nH]c3)n(Cc3ccccc3)c2cc1C,-35.2
7,O=C(Cn1[nH]c(=O)c2ccccc2c1=O)NC1CCN(Cc2ccccc2)CC1,0.791
8,COc1ccc(CN2C(=O)c3ccccc3C2=O)cc1C(=O)N(C)CC(=O)Nc1c(C)cccc1C,-16.7
9,O=S(=O)(NCc1ccc(Cl)cc1)NCc1ccc(Cl)cc1,12.7
10,COc1cc(NC(=O)C(=O)NCCN(C)C)c(OC)cc1Cl,8.41
11,O=C(CN1CCCC1)Nc1ccc(Cl)cc1C(F)(F)F,0.32
12,CCOC(=O)CNC(=O)CSc1nc2cccnc2n1C,7.54
13,O=C1CC(c2ccc(F)cc2)Cc2nc(N3CCN(c4ccccc4)CC3)ncc21 (stereo not drawn),1.48
14,O=C(N/N=C/c1cccnc1)C1CC1(c1ccccc1)c1ccccc1 (stereo not drawn),-55.6
15,Cc1nc2cc(-c3cccc(F)c3)nn2c(C)c1CCC(=O)NC(C)CCc1ccco1 (stereo not drawn),-70.6
16,Cc1ccc(-n2cc(CN(C)Cc3nccn3C)c(-c3ccc(F)cc3)n2)cc1,-37.6
17,O=C1C(Cc2cccc([N+](=O)[O-])c2)S/C(=N/N=C/c2ccco2)N1c1ccccc1 (stereo not drawn),2.64
18,O=C(C1CCN(Cc2ccccc2O)CC1)N1CCN(Cc2ccc3c(c2)OCO3)CC1,-23
19,Cc1cccc(N2CCN(C(=O)c3ccc(CS(=O)Cc4ccc(Cl)cc4)o3)CC2)c1C (stereo not drawn),-57
20,Cc1ccnc(NC(=O)c2ccc(Cl)c(NC(=O)C(C)Oc3ccccc3)c2)c1 (stereo not drawn),1.41
21,CCCCOC(=O)c1ccc(NC(=O)C(=O)NCCN(C)C)cc1,-28.9
22,O=C(NC(=S)N1CCCCC1c1cccnc1)c1ccc(F)cc1 (stereo not drawn),5.06

row,SMILES,"hERG current change (%, negative = inhibition) at 10uM [%]"
1,CCc1ccc2c(CN3CCOCC3)cc(=O)oc2c1,-31.7
2,O=C(CN1C(=O)c2cccc3cccc1c23)Nc1ccc(S(=O)(=O)N2CCOCC2)cc1,-9.06
3,Cc1ccc(-c2csc3ncnc(N4CCN(C(=O)c5ccco5)CC4)c23)cc1,-89.9
4,CCCCCCn1c(SCCOC)nc2c1c(=O)[nH]c(=O)n2C,-59.8
5,O=[N+]([O-])c1cccc(-c2ccc(C(=S)N3CCN(c4ccc(F)cc4)CC3)o2)c1,2.61
6,CCOc1ccc(Nc2nc(N)nc(CSC(=S)N3CCN(c4ccccc4)CC3)n2)cc1,17.2
7,Cc1ccc(OCC(=O)N2CCN(Cc3ccc([N+](=O)[O-])cc3)CC2)cc1.O=C(O)C(=O)O,-81.2
8,CC(CN1CCCCC1)C(=O)NNC(=O)C12CC3CC(CC(C3)C1)C2 (stereo not drawn),3.74
9,CC(NC(=O)Cc1ccccc1)c1nc2ccccc2[nH]1 (stereo not drawn),5.94
10,CN(CC(=O)Nc1ccc(Cl)c(C(F)(F)F)c1)C(=O)/C=C/c1ccco1,5.99
11,CCN(CC)CCn1c(NCc2ccccn2)nc2ccccc21.Cl,-34.4
12,CCCOc1ccc(N2CC(C(=O)Nc3ccccc3C(=O)NCc3ccco3)CC2=O)cc1 (stereo not drawn),-71.5
13,COc1ccccc1CCN1CCCC(CN(C)CC(C)(C)CO)C1 (stereo not drawn),-0.609
14,O=C(NCCc1ccccc1)c1ccco1,0.15
15,CC(CN1CCCCC1)NC(=O)c1cc(-c2ccccn2)nc2ccc(Cl)cc12 (stereo not drawn),-21.8
16,Cc1sc2ncnc(NCC(c3ccco3)N3CCCC3)c2c1C (stereo not drawn),-51.5
17,COc1ccc(CNC(=O)CN(C)Cc2ccc(SC)cc2)cc1,-65.2
18,O=C(c1cc2sccc2n1Cc1ccccc1)N1CCCc2ccccc21,1.8
19,Cc1nc2cc(NC(=O)c3ccc(Br)s3)ccc2s1,20
20,CC(C)Nc1nnc(SCC(=O)Nc2ccc3c(c2)C(=O)c2ccccc2C3=O)s1,-2.55
21,COc1cccc(CNC(=O)COc2ccc(C(=O)c3ccccc3)cc2)c1,-11.7
22,O=C(NCCN1CCOCC1)c1ccccc1N1C(=O)[C@@H]2Cc3c([nH]c4ccccc34)C(c3ccccc3)N2C1=O (stereo partly drawn),-20.4

row,SMILES,"hERG current change (%, negative = inhibition) at 10uM [%]"
1,Cc1nc2ncccn2c1-c1csc(NCc2ccco2)n1,-51.8
2,Cc1oc(-c2cccs2)nc1CN1CCN(C(C)C)C(CCO)C1 (stereo not drawn),4.95
3,OC1CCCN(Cc2ccc3ccc4cccc5ccc2c3c45)C1 (stereo not drawn),-4.79
4,O=C(CCCNS(=O)(=O)c1cccc2nsnc12)NCCc1ccccc1,5.61
5,Cc1nc(C)c(-c2csc(NCc3ccco3)n2)s1,-10.9
6,CCCc1nn2c(=O)cc(CSCC(=O)Nc3ccc(F)cc3)nc2s1,-1.51
7,O=C(Cn1ccc(NC(=O)OCc2ccccc2)nc1=O)NCCCn1ccnc1,6.72
8,O=c1c2ccccc2nc(SCc2nc3ccccc3s2)n1CCCO,-4.88
9,COc1ccc(CCNC(=O)CSc2nnc3ccc(-c4ccccn4)nn23)cc1OC,2.17
10,Cc1cccc(OCC(=O)N(Cc2ccc(C)o2)C2CCS(=O)(=O)C2)c1 (stereo not drawn),-42.6
11,CCCCn1c(N)c(N(CCOC)C(=O)CSCc2c(C)noc2C)c(=O)[nH]c1=O,17.1
12,COc1ccc(NC(=O)CCC(=O)Nc2ccc3nc(N4CCOCC4)cc(C)c3c2)c(OC)c1,16.5
13,CCOc1cc(-c2cc(N)n[nH]2)cc(OCC)c1OCC,14.6
14,Cc1nc2nc[nH]n2c(=O)c1CCC(C)C,4.34
15,CC(C)CCCC(C)NC(=O)c1cc(S(=O)(=O)N2CCCCC2)ccc1N1CCOCC1 (stereo not drawn),-36.8
16,Cc1ccc(C#CC[N+]2(C)CCCCC2)cc1.[Br-],14
17,CN(C)c1cc2c(cc1NS(=O)(=O)c1ccccc1)n(C)c(=O)n2C,10.5
18,O=[N+]([O-])c1ccc(CSc2nc3ncc(Br)cc3[nH]2)cc1,6.04
19,CC1CCCC(C)N1C(=O)COC(=O)C1CCN(S(=O)(=O)c2c(Cl)cccc2Cl)CC1 (stereo not drawn),-30.1
20,O=C(O)CSc1ccc2nnc(-c3cccnc3)n2n1,12.2
21,CN(Cc1ccccc1)C(=S)NC(=O)c1cccs1,8.32
